Only some compounds are listed: those with a hit (about 0.92% of all), similar ones and a draw of the others.
B2AR arrestin: qHTS assay of beta-arrestin-biased ligands of beta2-adrenergic receptor. Potency, µM (doses to about 46.1 µM), for inactives: at the highest dose activation, usual class: activators. AID 492947, 2010. beta-arrestin recruitment to beta2AR, cell-based reporter. actives 0.02% (n = 330,000);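 further: potency means the concentration at half of the fitted maximal effect; 0% = DMSO controls and full agonism = EC100 isoproterenol or metaproterenol; nearly all actives have a fitted effect of over 65% in size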
Giardia kill: Small Molecules that selectively kill Giardia lamblia: qHTS; Giardia lamblia trophozoite viability; activity change, % at 7.66 µM, hits read low; actives 0.15% (n = 340,000); AID 540267, 2011; in the data active means activity change below about -80%; inconclusive means between about -30% and that limit;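 further: parasites exposed to compound for two days anaerobically before the ATP read; on the % scale 0 is the no-effect control and ±100 the full control effect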
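ATP-content bioluminescence gauges trophozoite survival. Cells (100/well) receive compound and incubate anaerobically for 48 hrs at 37 deg C; detection reagent follows for 15-30 min at room temperature.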
miR-21 act: qHTS Assay for Modulators of miRNAs and/orActivators of miR-21; 340,000 tested, under 10 active; Potency, µM (top dose mostly 38.3 µM), inactives show at the top dose activity change, positive = activation, usual class: activators; AID 2288, 2010; HeLa miR-21 FLuc reporter, luciferase, 48 h;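 further: % of control where 0% means no effect; miR-21 action dims this reporter so a rising signal means less miR-21 action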
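HeLa cells endogenously expressing miR-21, stably carrying CMV-driven firefly luciferase with a downstream miR-21 binding site, 2000 cells/well. Titrations up to approximately 40 uM, 48 hours; luciferase luminescence read.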
uPA surface inh: qHTS for Inhibitors of Cell Surface uPA Generation. cell surface uPA generation assay, qHTS. Potency, µM (highest dose often 38.3 µM), inactives show at the top dose activity change, negative = inhibition, hits mostly inhibitors. actives 0.31% (n = 330,000). AID 540303, 2011; active means well fitted inhibition curve with a large enough effect; inconclusive means small, poorly fitted or top-dose-only effect; inactive means no such curve, though single readings can be large or run the other way; tested in mouse RAW 264.7 cells; further: potency means the concentration at half of the fitted maximal effect; on the % scale 0 is the no-effect control and ±100 the full control effect; nearly all actives have a fitted effect of over 55% in size
GALK inhibitor: qHTS Assay for Inhibitors of Human Galactokinase (GALK); Potency, µM (titrated, usually from 57.5 µM), inactives show at the top dose activity change, negative = inhibition, actives largely listed as inhibitors; actives 0.007% (n = 270,000); Purified GALK, Kinase-Glo residual ATP luminescence; further: potency means the concentration at half of the fitted maximal effect; on the % scale 0 is the no-effect control and ±100 the full control effect
Target sequence (P51570 whole entry, looked up): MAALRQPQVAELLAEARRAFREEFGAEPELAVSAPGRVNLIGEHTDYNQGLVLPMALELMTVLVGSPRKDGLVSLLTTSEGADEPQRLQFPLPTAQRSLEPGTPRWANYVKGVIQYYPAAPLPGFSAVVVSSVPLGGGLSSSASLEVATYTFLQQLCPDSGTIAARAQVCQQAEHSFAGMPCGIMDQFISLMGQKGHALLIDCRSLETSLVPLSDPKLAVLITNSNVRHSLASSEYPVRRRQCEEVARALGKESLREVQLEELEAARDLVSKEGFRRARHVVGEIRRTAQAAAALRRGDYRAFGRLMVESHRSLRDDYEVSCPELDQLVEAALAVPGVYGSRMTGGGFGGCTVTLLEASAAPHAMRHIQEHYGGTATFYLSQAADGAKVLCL
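GALK at 5 nM final was combined with compound, 35 uM ATP and 100 uM galactose in HEPES pH8.0 with MgCl2 and DTT. The reaction ran one hour at room temperature before luminescent ATP detection.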
FBPA coupling cs: qHTS Assay for Inhibitors of Fructose-1,6-bisphosphate Aldolase from Giardia Lamblia: Coupling assay counterscreen; actives 0.67% (n = 290,000); coupling enzyme system counterscreen, AmpLite Red fluorescence; activity change, negative = inhibition, % at 58.2 µM, hits read low; AID 2472, 2010; in the data active means activity change below about -30%; further: on the % scale 0 is the no-effect control and ±100 the full control effect
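Counterscreen of the coupled detection system alone, without aldolase: glyceraldehyde-3-phosphate coupling enzymes plus AmpLite Red readout. Compounds at 57.5 uM final, 10 min RT preincubation, 20 min RT reaction, fluorescence 525/598 nm.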
* hit, by the source's call; ? = inconclusive; . = no result given. Unless noted, the call rests on the fitted dose curve; in most records, active means well fitted curve in the direction sought with a large enough effect; inconclusive means small, poorly fitted or top-dose-only effect, or another doubt; inactive means no such curve, though single readings can be large; an effect the other way counts as inactive or inconclusive.

SMILES	B2AR arrestin	Giardia kill	miR-21 act	uPA surface inh	GALK inhibitor	FBPA coupling cs
CC(=O)c1cccc(NC(=O)c2cc(-c3ccc4c(c3)OCCO4)on2)c1	.	.	11%	.	.	.
CC(=O)c1ccc(NC(=O)CC2Nc3cccc4cccc(c34)NC2=O)cc1 (stereo unspecified)	0%	4	5%	7%	0%	-31*
Cc1ccc(S(=O)(=O)N2CCN(Cc3cc(Br)ccc3O)CC2)cc1	.	.	2%	.	.	.
Cc1ccc(C(=O)N2CCn3c4c(c5cc(C)ccc53)CCCC42)cc1 (stereo unspecified)	.	.	9%	.	.	.
O=C(NCCCN1CCOCC1)c1ccc2c(c1)N(Cc1cccc(Cl)c1)C(=O)c1ccccc1S2	.	.	6%	.	.	.
O=C(Nc1cccc(-c2ccc(N3CCCCC3)nn2)c1)C(F)(F)F	0%	?	?	?	1%	1
COc1cccc(CNCCO)c1OCc1ccc(Cl)cc1	0%	-6	1%	5%	-1%	1
Cc1ccc(-c2cc(=O)c3cc(C)ccc3[nH]2)cc1	0%	?	18%	1.1µM*	.	0
N#Cc1cc([N+](=O)[O-])ccc1Oc1cccc(/C=N/NC(=O)c2cccc(Cl)c2)c1	1%	2	27%	-9%	-3%	-36*
Cc1oc(/N=C/c2c(O)ccc3ccccc23)c(C#N)c1C	0%	.	-6%	.	7%	-30*
Cc1ccc(Nc2nc3ccc(C)cc3nc2-n2nc(C)cc2C)c(C)c1	.	.	1%	.	.	.
COC(=O)c1ccc(NC(=O)c2cc(=O)c3ccc(C)cc3o2)cc1	.	.	0%	.	.	.
CCOC(=O)c1cc(-c2ccccc2)nn1-c1ccccn1	-1%	3	-11%	-2%	0%	-34*
COCCNC(=O)c1cccc(S(=O)(=O)N2CC3(C)CC2CC(C)(C)C3)c1 (stereo unspecified)	0%	-18	.	4µM*	.	.
O=C1OCCN1/N=C/c1ccc([N+](=O)[O-])o1	0%	-92*	8%	-26%	0%	-14
c1ccc(-c2noc(-c3cccnc3NCc3ccco3)n2)cc1	.	.	14%	.	.	.
CCc1ccc(-n2nc(CO)c(C(=O)NCc3cccs3)n2)cc1	.	.	-6%	.	.	.
COC(=O)CCCC1=CC2=CC(=O)C(C)(OC(=O)C3CCCC3)C(=O)C2=CO1 (stereo unspecified)	0%	-5	8%	12%	3%	0
O=C(N/N=C\c1ccc([N+](=O)[O-])o1)C1COc2ccccc2O1 (stereo unspecified)	-1%	-82*	23%	-12%	3%	2
C=CCn1c(-c2ccccc2)c[nH]c1=S	?	-1	-34%	-3%	-2%	-3
COc1ccc2c(c1)CCc1cc(C(=O)N3CCN(c4ccc(N5CCOCC5)nn4)CC3)sc1-2	0%	-5	14%	?	1%	-58*
N#CCc1nn2c3c(cnc2c1C#N)C(=O)CCC3	0%	6	-10%	1%	0%	-32*
O=[N+]([O-])c1c(NCCCO)cc(N2CCCCCC2)c2nonc12	0%	10	-6%	-13%	-5%	-3
COC(=O)c1sccc1S(=O)(=O)N1CCN(c2ccc(C(C)=O)cc2)CC1	.	.	16%	.	.	.
COC(=O)CSc1ncnc2c1sc1nc3c(cc12)COC(C)(C)C3	0%	-26	0%	-5%	0%	2
SMILES	B2AR arrestin	Giardia kill	miR-21 act	uPA surface inh	GALK inhibitor	FBPA coupling cs
CN1CCc2c(n(CC(O)CN(CCO)CCO)c3ccccc23)C1=O (stereo unspecified)	0%	-3	1%	-4%	-3%	-51*
COC(=O)[C@H](CCCN=C(N)N)NC(=O)CCCc1c(-c2ccccc2)[nH]c2c(F)cc(F)cc12	.	.	.	.	.	7
Cc1cc(N2CCN(C)CC2)nc2ccc(NC(=S)N3CCN(c4ccc(F)cc4)CC3)cc12	0%	-85*	-10%	-8%	-1%	1
CCCN(Cc1ccc(N(C)C)cc1)CC1CC1	0%	11	0%	5%	-1%	-50*
CCC(C)(C)C1CCc2[nH]nc(C(=O)NC3CCCC3)c2C1 (stereo unspecified)	0%	19	.	-1%	.	.
CC(=O)c1cccc(NC(=O)c2cc(=O)c3ccccc3o2)c1	0%	-13	-16%	-5%	-3%	-1
